# Measured values: PubChem BioAssay AID493027 (The Scripps Research Institute Molecular Screening Center, 2011)
# Values joined by “and” are separate entries in the source; they are usually repeats but may differ in a detail not shown here. Equal values may be shown once. Screen size: about 2,000 compounds; about 45 (2%) were called active. The sample as a whole holds a higher share of actives than the screen did. A number with no mark means an inactive call.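 The calls were made as follows: active = inhibition above the screen-wide mean inhibition plus 3 SD (cut at about 44% in these data); inactive = the rest.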
# Target: Perilipin-1 (Homo sapiens) + 1-acylglycerol-3-phosphate O-acyltransferase ABHD5 (Homo sapiens) (UniProt O60240+Q8WTS1)
# Assay: ABHD5-PLIN1 interaction inhibitors, pilot screen, cell lysate, split luciferase complementation, luminescence, NIH validation set (AID 493027);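 also: 0% = DMSO wells with the 100% control not disclosed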
# Conditions: split G. princeps luciferase complementation, 4 h, at 7.9 µM, hits give high values
# Chain of Perilipin-1 (Homo sapiens) + 1-acylglycerol-3-phosphate O-acyltransferase ABHD5 (Homo sapiens) (O60240 whole entry, looked up): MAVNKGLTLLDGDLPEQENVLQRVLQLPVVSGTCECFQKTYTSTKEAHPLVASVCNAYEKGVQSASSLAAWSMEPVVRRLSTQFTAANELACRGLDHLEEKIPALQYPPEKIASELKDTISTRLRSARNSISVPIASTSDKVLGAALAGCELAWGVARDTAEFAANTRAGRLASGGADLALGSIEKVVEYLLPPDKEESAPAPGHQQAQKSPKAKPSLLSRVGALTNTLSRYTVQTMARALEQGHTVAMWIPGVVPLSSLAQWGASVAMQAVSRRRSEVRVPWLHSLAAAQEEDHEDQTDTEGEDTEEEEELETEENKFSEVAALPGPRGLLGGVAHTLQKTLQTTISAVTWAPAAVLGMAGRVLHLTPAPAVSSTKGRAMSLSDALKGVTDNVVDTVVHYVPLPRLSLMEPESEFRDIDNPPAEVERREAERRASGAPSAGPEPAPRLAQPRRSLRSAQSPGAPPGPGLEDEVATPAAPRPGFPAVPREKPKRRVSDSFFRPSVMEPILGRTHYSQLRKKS
# Chain of Perilipin-1 (Homo sapiens) + 1-acylglycerol-3-phosphate O-acyltransferase ABHD5 (Homo sapiens) (Q8WTS1 whole entry, looked up): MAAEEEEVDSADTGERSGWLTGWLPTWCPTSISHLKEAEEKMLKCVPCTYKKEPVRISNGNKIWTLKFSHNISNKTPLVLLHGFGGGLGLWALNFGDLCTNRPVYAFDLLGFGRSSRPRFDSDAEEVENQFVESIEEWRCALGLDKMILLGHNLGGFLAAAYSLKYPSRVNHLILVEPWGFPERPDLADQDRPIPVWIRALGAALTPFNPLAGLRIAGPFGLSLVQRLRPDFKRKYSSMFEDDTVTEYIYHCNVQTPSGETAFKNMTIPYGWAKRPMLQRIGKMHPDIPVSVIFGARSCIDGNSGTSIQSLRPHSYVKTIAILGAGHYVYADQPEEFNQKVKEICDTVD
row,SMILES,inhibition
1,COP(=S)(OC)SCN1C(=O)c2ccccc2C1=O,83.3% (active)
2,CCn1c(O)c(C(=O)CC2NCCc3ccccc32)c(=O)n(CC)c1=S (stereo not given),-1.08%
3,CC[C@@H]1C(=O)OC[C@@H]1Cc1cncn1C,-9.03% and -8.34%
4,O=C1C(=O)c2ccccc2-c2ccccc21,29.2%
5,[N-]=[N+]=CC(=O)OC[C@H](N)C(=O)O,0.75%
6,Cc1ccc(/C=C2/C(=O)NC(=O)N(C)C2=O)cc1,-3.1%
7,CC12CN3CC(C)(CN(C1)C3c1cccs1)C2=O (stereo not given),-10.9%
8,NNC(=O)c1ccc(Cl)cc1,1.77%
9,O=c1c2ccccc2nc(/C=C/c2ccc3c(c2)OCO3)n1-c1ccccc1,1.81%
10,Cc1cc2c(C(C)C)c(O)c(O)c(C=O)c2c(O)c1-c1c(C)cc2c(C(C)C)c(O)c(O)c(C=O)c2c1O,50.9% (active)
11,Cc1nc2ccccc2c(=O)n1-c1ccc(C(=O)O)cc1,5.87%
12,O=C1C=Cc2ccccc2C1=O,25.2%
13,O=c1[nH]c(=S)n(-c2ccccc2)c(O)c1/C=N/N1CCCCC1c1cccnc1 (stereo not given),-7.25%
14,C[N+]1(C)[C@@H]2CC(OC(=O)[C@H](CO)c3ccccc3)C[C@H]1[C@@H]1O[C@@H]12 (stereo not given in full),-5.12% and 3.91%
15,CC(C)C[C@H]1C(=O)N2CCCC2[C@]2(O)O[C@](NC(=O)[C@@H]3C=C4c5cccc6[nH]cc(c56)CC4N(C)C3)(C(C)C)C(=O)N12 (stereo not given in full),22.5%
16,COc1cc(/C=C2\C(=O)NC(=O)N(c3ccccc3)C2=O)c([N+](=O)[O-])cc1OC,58.1% (active)
17,C#CCN(C)C(C)Cc1ccccc1 (stereo not given),-10.3%
18,Clc1ccc(C2NCCc3[nH]cnc32)cc1 (stereo not given),1.77%
19,CCOc1ccc(N2C(=O)NC(=O)/C(=C\c3cc(OC)c(OC)cc3[N+](=O)[O-])C2=O)cc1,63.9% (active)
20,Cc1ccc(-n2c(C)cc(/C=C3/C(=O)NC(=O)N(C)C3=O)c2C)cc1,38.2%
21,O=c1c2ccccc2[se]n1-c1ccccc1,90.3% (active)
22,O=C1CCCC2=C1C(c1cccnc1)Nc1ccccc1N2 (stereo not given),-3.96%
23,Cc1c2ccncc2c(C)c2c1[nH]c1ccccc12,-2.7%
24,CC(C)NC(C)C(=O)c1ccc2ccccc2c1 (stereo not given),-0.73%
25,CCOC(=O)c1cncn1C(C)c1ccccc1 (stereo not given),1.91%
